The values that follow come from PubChem BioAssay (NCATS).

“And” between values parts separate entries of the source, which are not always exact repeats. Identical values can stand only once. Inconclusive results are not listed. Where a call stands in place of a potency, no number is given. The source made the active and inactive calls. Calls come from the whole dose curve.

A short description of assay [1]: Cytotoxicity counterscreen for inhibitors of SARS-CoV-2 cell entry (AID 1645845). Note: nearly all actives have a fitted effect of over 50% in size. An outline of the steps: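 48 h compound treatment (after 1 h preincubation), HEK293-ACE2 cells, 37 C/5% CO2; ATP luminescence endpoint; normalized to cell wells and media blanks.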
Assay [2] can be described thus: Primary qHTS to identify inhibitors of SARS-CoV-2 cell entry (AID 1645846). Note: nearly all actives have a fitted effect of over 45% in size. Note: potency is the fitted concentration of half-maximal effect. The settings on record: activity change, negative = inhibition: at 57.1 µM (top of the series) unless noted. In outline: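 HEK293-ACE2 (Expi293F, stable hACE2), 1500 cells/well, o/n 37C; cpd 23 nL pin, 1 h; MLV-PP w/ SARS-CoV-2-S (Wuhan-Hu-1, Δ19 C-term); 48 h 37C; Bright-Glo luminescence; normalized vs S-PP and bald PP.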
For orientation: qHTS replaces the single test concentration by a dilution series.

On to `CCCN(CCC)C(=O)C(CCC(=O)OCCCN1CCN(CCOC(=O)Cc2c(C)n(C(=O)c3ccc(Cl)cc3)c3ccc(OC)cc23)CC1)NC(=O)c1ccccc1` (stereo not given), for which, in assay [1], the Potency entry was “inactive”. Moreover, the Potency in assay [2] is 28.2 µM (active).

For `CC(=O)CCC(=O)O`, the Potency result in assay [1] and in assay [2] was “inactive” in each case.

`CC(C)Cc1ccc(C(C)C(=O)OCc2ccccn2)cc1` (stereo not given): the Potency entry in assay [1] is “inactive”. In addition, the activity change, negative = inhibition in assay [2] was -13.1%.

On to `NS(=O)(=O)c1cc(C(=O)O)c(NCc2ccco2)cc1Cl`, for which the Potency result in assay [1] and in assay [2] was “inactive” in each case.

Consider `CC(=O)Nc1ccc(S(=O)(=O)Nc2ccc([N+](=O)[O-])cc2)cc1`, for which the Potency entry in assay [1] and in assay [2] was “inactive” throughout.

Take `CCOC(=O)c1c(N)sc2c1CCN(Cc1ccccc1)C2`: the Potency entry in assay [1] and in assay [2] was “inactive” each time.

Turning to `COc1ccccc1N1CCN(CCCNc2cc(=O)n(C)c(=O)n2C)CC1`, the Potency result in assay [1] is “inactive”. The activity change, negative = inhibition in assay [2] is -0.464%.

For `CCCCC[C@H](O)C=C[C@H]1[C@H](O)CC(=O)[C@H]1CC=CCCCC(=O)O`, the Potency entry in assay [1] and in assay [2] was “inactive” throughout.

Take `C[N+](C)(C)CCCCCCCCCC[N+](C)(C)C`: in assay [1], the Potency entry was “inactive”. Moreover, the activity change, negative = inhibition in assay [2] is -5.17%.

As to `Cn1c(=O)c2c(ncn2C)n(C)c1=O`, the Potency result in assay [1] is “inactive”. Besides, the activity change, negative = inhibition in assay [2] is 0.143% and -10.1%.

On to `CCn1cc(C(=O)O)c(=O)c2cc(F)c(N3CCN(C)CC3)cc21`, for which the Potency result in assay [1] and in assay [2] was “inactive” in each case.

Turning to `Cc1c(F)cc2c(=O)c(C(=O)O)cn3c2c1CCC3C` (stereo not given), the Potency result in assay [1] and in assay [2] was “inactive” in each case.

As for `c1ccc2[nH]c(-c3cscn3)nc2c1`, the Potency result in assay [1] and in assay [2] was “inactive” in each case.

`CC(C)(C)CC(=O)OCC(=O)[C@@]1(O)CC[C@H]2[C@@H]3CCC4=CC(=O)C=C[C@]4(C)[C@H]3[C@@H](O)C[C@@]21C`: the Potency result in assay [1] and in assay [2] was “inactive” in each case.

Turning to `CCc1oc2ccccc2c1C(=O)c1cc(Br)c(O)c(Br)c1`, in assay [1], the Potency result is “inactive”. The activity change, negative = inhibition in assay [2] is -14%.
